Records with an inconclusive call do not appear. Calls of active or inactive are those of the source. Unless noted, calls follow the shape of the dose curve; as a rule, active = well fitted curve in the direction sought with a large enough effect in the repeat runs; inconclusive = weak or mixed curves; inactive = no such curve, though single readings can be large; an effect the other way counts as inactive or inconclusive.
Legend:
[1] = qHTS assay to identify small molecule antagonists of the estrogen related receptor (ERR) signaling pathway from Tox21 library - cell viability counter screen (AID 1224834); also: nearly all actives have a fitted effect of over 30% in size
Summary of the method: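 ERR reporter cells were plated 6 h before compound addition, then exposed to test compounds in DMSO for 17.5 h at 37 C. Viability was read as CellTiter-Fluor fluorescence after a 30-minute incubation at 37 C.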

[2] = molecular target: Luciferin 4-monooxygenase (Photinus pyralis) (UniProt P08659); test: qHTS assay to identify small molecule inhibitors of firefly luciferase (AID 1224835); also: nearly all actives have a fitted effect of over 25% in size; also: potency is read from the fitted curve at half-maximal effect
Summary of the method: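 Inhibition of purified Photinus luciferase is measured by luminescence. Substrate levels (D-luciferin, ATP) sit at their KM values. Each compound is tested in a concentration series.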

[3] = qHTS assay to identify small molecule agonists of the constitutive androstane receptor (CAR) signaling pathway - cell viability counter screen (AID 1224836); also: nearly all actives have a fitted effect of over 45% in size
Summary of the method: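 Cells were seeded and incubated 4 hrs. Compounds were added across 15 concentrations together with PK11195 at 0.75 uM final. Plates were incubated 23 hrs at 37 C. CellTiter-Fluor was added and fluorescence measured.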

[4] = qHTS assay to identify small molecule antagonists of the constitutive androstane receptor (CAR) signaling pathway - cell viability counter screen (AID 1224837); also: nearly all actives have a fitted effect of over 45% in size
Summary of the method: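 HepG2 cells stably expressing hCAR and a CYP2B6-2.2kb reporter were plated and pre-incubated 4 hr at 37 C/5% CO2, then given compounds at 15 concentrations plus 50 nM CITCO (final). After 23 hr, viability was read by CellTiter-Fluor fluorescence.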

[5] = qHTS assay to identify small molecule antagonists of the estrogen related receptor signaling pathway with the pleiotropic PPARgamma coactivator (PGC) from Tox21 10K library - cell viability counter screen (AID 1224840; active = well fitted cell-killing curve with a large enough effect in the repeat runs, not every such curve was filed as active; also: nearly all actives have a fitted effect of over 40% in size)
Summary of the method: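 PGC/ERR cells were seeded at 2,000 cells/well and left 6 hours at 37 C/5% CO2 before pin-tool addition of compounds in DMSO. After 17.5 hours at 37 C, CellTiter-Fluor was added and fluorescence read 30 minutes later.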

[6] = qHTS assay to identify small molecule antagonists of the estrogen related receptor signaling pathway with the pleiotropic PPARgamma coactivator (PGC) from Tox21 10K library (AID 1224841; call rule not given here; also: actives are mostly falling curves and most rising ones were filed inactive; nearly all actives have a fitted effect of over 50% in size)
Summary of the method: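 PGC/ERR reporter cells were seeded at 2,000 cells/well and held 6 hours at 37 C/5% CO2 before pin-tool addition of compounds in DMSO. After 18 hours at 37 C, One-Glo was added and luminescence read after 30 minutes at room temperature.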

[7] = qHTS assay to identify small molecule agonists of the estrogen related receptor signaling pathway with the pleiotropic PPARgamma coactivator (PGC) from Tox21 10K library (AID 1224842); also: nearly all actives have a fitted effect of over 15% in size
Summary of the method: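 Luminescence from One-Glo (30 min, room temperature) measured after PGC/ERR cells had 18 h at 37 C with pinned compound (23 nL in DMSO). Cells had been seeded at 2,000 per well and pre-incubated 6 h.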

[8] = qHTS assay to identify small molecule agonists of H2AX (AID 1224845; active = well fitted activation curve with a large enough effect in the signal ratio in the repeat runs, not every such curve was filed as active; the % refers to the signal ratio)
Summary of the method: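 Phospho-H2AX Ser139 measured by HTRF (ex 320 nm; em 665 and 620 nm) after 24 hr antibody incubation. Compounds, 15 concentrations, 0.76% DMSO, were applied to CHO-K1 cells for 3hr at 37C before lysis.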

[9] = qHTS assay to identify small molecule agonists of the hypoxia (HIF-1) signaling pathway (AID 1224846; active = well fitted activation curve with a large enough effect in the signal ratio in the repeat runs, not every such curve was filed as active; the % refers to the signal ratio)
Summary of the method: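 HRE-bla ME-180 cells (beta-lactamase reporter under hypoxia response element) were plated at 2,000 cells/well in medium with 0.5% dialyzed FBS, rested 5 hrs, then given compounds in DMSO for 17 hrs at 37C, 5% CO2. Reporter induction was read with CCF4-AM FRET substrate.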

[10] = qHTS assay to identify small molecule antagonists of the estrogen related receptor (ERR) signaling pathway from Tox21 library (AID 1224848); also: nearly all actives have a fitted effect of over 50% in size
Summary of the method: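 Antagonist-mode screen of the Tox21 10K library in an NTP-provided ERR reporter cell line; 18 h compound exposure at 37 C, luminescence measured with ONE-Glo.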

[11] = qHTS assay to identify small molecule agonists of the estrogen related receptor (ERR) signaling pathway from Tox21 library (AID 1224849; calls by dose curve; also: nearly all actives have a fitted effect of over 15% in size); details: ERR reporter cell line, ONE-Glo luciferase, 18 h; at 92.4 µM (top of the series) unless noted
Summary of the method: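 ERR reporter cell line (NTP) seeded, rested 6 h at 37 C/5% CO2, then pinned with Tox21 compounds in DMSO. After 18 h at 37 C, ONE-Glo luciferase luminescence was read following 30 min at room temperature.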

[12] = qHTS RealTime-Glo MT Cell Viability Assay in HepG2 cells - 24 hour (AID 1224867); also: nearly all actives have a fitted effect of over 50% in size
Summary of the method: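 Cells + NanoLuc/prosubstrate dispensed (600 cells/well) → 5 h at 37 C/5% CO2 → compounds in DMSO transferred → 40 h incubation at 37 C, luminescence read at 0, 8, 16, 24, 32, 40 h.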

[13] = qHTS RealTime-Glo MT Cell Viability Assay in HEK293 cells - 32 hour (AID 1224868); also: nearly all actives have a fitted effect of over 50% in size; also: potency is read from the fitted curve at half-maximal effect
Summary of the method: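 Tox21 10K qHTS, HEK293, 600 cells/well, RealTime-Glo reagent co-dispensed with cells; 5 h preincubation, compound by pintool, 37 C, luminescence at 0–40 h.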

[14] = A CellTox Green Cytotoxicity Assay to monitor cytotoxicity in HEK293 cells - 0 hour (AID 1224869); also: nearly all actives have a fitted effect of over 50% in size
Summary of the method: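 HEK293 cells premixed with CellTox Green dye were seeded at 600 cells/well and left 5 h at 37 C/5% CO2 before pin transfer of 23 nL compound in DMSO. Fluorescence from dye bound to dead-cell DNA was read during 40 h treatment.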

[15] = qHTS RealTime-Glo MT Cell Viability Assay in HepG2 cells - 40 hour (AID 1224870); also: nearly all actives have a fitted effect of over 50% in size
Summary of the method: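 Real-time viability: cells seeded at 600 per well together with NanoLuc and cell-permeant prosubstrate, compounds added after 5 h incubation. Luminescence tracked at 0, 8, 16, 24, 32 and 40 h of exposure.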

[16] = qHTS assay to identify small molecule agonists of H2AX - cell viability counter screen (AID 1224847; calls by dose curve; also: top concentration of the series differs between compounds; nearly all actives have a fitted effect of over 30% in size)
Summary of the method: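 Cytotoxicity counter screen in wild-type CHO-K1 cells: a 3 hr compound treatment at 37C across 15 concentrations, followed by CellTiter-Glo luminescence to gauge viable cells.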

[17] = molecular target: Thyrotropin receptor (Homo sapiens) (UniProt P16473); test: qHTS assay to identify small molecule agonists of the thyroid stimulating hormone receptor (TSHR) signaling pathway (AID 1224843; calls by dose curve; also: nearly all actives have a fitted effect of over 45% in size)
Summary of the method: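 Screening of the Tox21 10K collection used HEK293 cells engineered with TSHR at 800 cells per well. After a 30-min room-temperature compound exposure, HTRF cAMP reagents were added and fluorescence recorded 1 h later.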

[18] = qHTS assay to identify small molecule agonists of the hypoxia (HIF-1) signaling pathway - cell viability counter screen (AID 1224844; calls by dose curve; also: nearly all actives have a fitted effect of over 50% in size)
Summary of the method: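 HRE-bla ME-180 cells in medium with 0.5% dialyzed FBS were preincubated 5 hrs at 37C, exposed to compounds for 17 hrs, then viability was read as CellTiter-Glo luminescence after 30 min at room temperature, in the reporter wells.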

[19] = molecular target: Nuclear receptor subfamily 1 group I member 3 (Homo sapiens) (UniProt Q14994); test: qHTS assay to identify small molecule antagonists of the constitutive androstane receptor (CAR) signaling pathway (AID 1224838); also: nearly all actives have a fitted effect of over 40% in size
Summary of the method: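 HepG2 cells stably co-transfected with hCAR and a CYP2B6-2.2kb luciferase reporter were seeded 4 h before compound addition at 15 concentrations. Cells were stimulated with 50 nM CITCO (final) for 24 h at 37 C; luciferase luminescence was then read.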

[20] = molecular target: Nuclear receptor subfamily 1 group I member 3 (Homo sapiens) (UniProt Q14994); test: qHTS assay to identify small molecule agonists of the constitutive androstane receptor (CAR) signaling pathway (AID 1224839);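 also: HepG2 cells stably carrying human CAR and a CYP2B6 luciferase reporter; nearly all actives have a fitted effect of over 15% in size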
Summary of the method: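 Cells were plated and incubated 4 hrs, then dosed with compounds at 15 concentrations. PK11195 was added to 0.75 uM final. After 24 hrs at 37 C, luciferase luminescence was measured.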
% is scaled to controls: 0 for no effect and ±100 for the full control effect.

Luciferin 4-monooxygenase (Photinus pyralis), sequence (P08659 whole entry, looked up): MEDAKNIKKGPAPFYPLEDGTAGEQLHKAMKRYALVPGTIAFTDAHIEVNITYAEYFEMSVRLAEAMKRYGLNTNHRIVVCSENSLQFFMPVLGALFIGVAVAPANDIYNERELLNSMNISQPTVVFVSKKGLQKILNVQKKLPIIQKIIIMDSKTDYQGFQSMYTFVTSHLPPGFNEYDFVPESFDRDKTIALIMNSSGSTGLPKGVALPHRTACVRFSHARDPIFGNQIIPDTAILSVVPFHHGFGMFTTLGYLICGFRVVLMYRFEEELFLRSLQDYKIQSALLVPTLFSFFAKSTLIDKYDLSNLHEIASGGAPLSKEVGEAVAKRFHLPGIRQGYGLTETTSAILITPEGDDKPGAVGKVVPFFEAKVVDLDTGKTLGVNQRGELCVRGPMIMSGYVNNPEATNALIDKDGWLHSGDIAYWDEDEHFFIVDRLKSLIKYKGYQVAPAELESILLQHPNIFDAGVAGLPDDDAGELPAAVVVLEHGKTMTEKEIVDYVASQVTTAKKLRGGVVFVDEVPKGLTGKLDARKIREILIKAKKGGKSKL
Thyrotropin receptor (Homo sapiens), sequence (P16473 whole entry, looked up): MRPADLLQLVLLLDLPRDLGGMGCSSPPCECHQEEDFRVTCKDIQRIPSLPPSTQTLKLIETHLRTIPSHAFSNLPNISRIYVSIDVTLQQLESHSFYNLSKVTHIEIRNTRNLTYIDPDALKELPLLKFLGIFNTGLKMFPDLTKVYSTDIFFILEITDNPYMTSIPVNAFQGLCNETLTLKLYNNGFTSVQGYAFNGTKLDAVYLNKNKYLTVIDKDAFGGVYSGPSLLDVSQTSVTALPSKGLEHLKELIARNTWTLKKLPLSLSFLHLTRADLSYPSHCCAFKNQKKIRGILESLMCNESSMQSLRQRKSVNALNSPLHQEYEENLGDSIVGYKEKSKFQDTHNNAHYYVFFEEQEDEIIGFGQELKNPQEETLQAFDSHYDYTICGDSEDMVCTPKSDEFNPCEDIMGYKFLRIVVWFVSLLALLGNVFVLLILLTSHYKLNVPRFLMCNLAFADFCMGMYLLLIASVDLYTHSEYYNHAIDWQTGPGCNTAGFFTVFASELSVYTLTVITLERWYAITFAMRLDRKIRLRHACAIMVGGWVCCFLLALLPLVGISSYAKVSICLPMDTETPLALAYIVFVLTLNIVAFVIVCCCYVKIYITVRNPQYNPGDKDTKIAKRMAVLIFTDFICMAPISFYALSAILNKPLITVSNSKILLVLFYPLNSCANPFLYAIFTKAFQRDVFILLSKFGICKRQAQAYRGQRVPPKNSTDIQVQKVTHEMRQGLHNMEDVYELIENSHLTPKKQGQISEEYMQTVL
Nuclear receptor subfamily 1 group I member 3 (Homo sapiens), sequence (Q14994 whole entry, looked up): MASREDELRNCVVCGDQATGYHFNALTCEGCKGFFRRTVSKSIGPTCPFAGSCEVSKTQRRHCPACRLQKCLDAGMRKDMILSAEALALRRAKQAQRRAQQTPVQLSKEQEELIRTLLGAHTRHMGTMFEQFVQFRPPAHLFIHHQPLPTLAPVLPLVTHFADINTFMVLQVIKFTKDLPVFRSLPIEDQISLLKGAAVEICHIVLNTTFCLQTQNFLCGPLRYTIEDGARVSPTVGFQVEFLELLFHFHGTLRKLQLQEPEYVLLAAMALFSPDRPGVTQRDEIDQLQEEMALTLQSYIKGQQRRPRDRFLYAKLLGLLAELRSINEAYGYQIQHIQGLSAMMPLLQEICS

CC(C)(C)S
inactive: Potency [1] | Potency [2] | Potency [3] | Potency [4] | Potency [5] | Potency [6] | Potency [7] | Potency [8] | outcome [9] | Potency [10] | activity change, positive = activation [11] 4.53% | Potency [12] | Potency [13] | Potency [14] | Potency [15]

C=CC(=O)NC(C)C
inactive: Potency [1] | Potency [2] | Potency [3] | Potency [4] | Potency [5] | Potency [6] | Potency [7] | Potency [8] | outcome [9] | Potency [16] | Potency [10] | activity change, positive = activation [11] 4.77% | Potency [12] | Potency [13] | Potency [14] | Potency [15]

O=C(O)c1cc(Cl)cc(Cl)c1O
inactive: Potency [1] | Potency [2] | Potency [3] | Potency [4] | Potency [5] | Potency [6] | Potency [7] | Potency [17] | Potency [18] | Potency [8] | outcome [9] | Potency [10] | activity change, positive = activation [11] 0.37% | Potency [12] | Potency [13] | Potency [14] | Potency [15]

CCCCCCCC/C=C\CCCCCCCC(=O)OCCO
inactive: Potency [1] | Potency [2] | Potency [3] | Potency [4] | Potency [5] | Potency [17] | Potency [18] | Potency [8] | outcome [9] | Potency [16] | Potency [13] | Potency [15]

CC(CN(CCN(CC(C)OCCO)CC(C)OCCO)CC(C)OCCO)OCCO (stereo not drawn)
inactive: Potency [1] | Potency [2] | Potency [3] | Potency [4] | Potency [5] | Potency [17] | Potency [18] | Potency [8] | outcome [9] | Potency [14]
active: Potency [13] 23.7 µM

CCOc1ncc(F)c(=O)[nH]1
inactive: Potency [1] | Potency [2] | Potency [3] | Potency [4] | Potency [5] | Potency [17] | Potency [18] | Potency [8] | outcome [9] | Potency [16] | Potency [12] | Potency [13] | Potency [14] | Potency [15]

Cc1ccc(S(=O)(=O)NC(=O)NC2CCCCC2)cc1
inactive: Potency [1] | Potency [2] | Potency [3] | Potency [4] | Potency [5] | Potency [17] | Potency [8] | outcome [9] | Potency [16] | Potency [12] | Potency [13] | Potency [14] | Potency [15]

O=CNNC=O
inactive: Potency [1] | Potency [2] | Potency [3] | Potency [4] | Potency [5] | Potency [8] | outcome [9] | Potency [16] | Potency [12] | Potency [13] | Potency [14] | Potency [15]

O=C(Nc1ccc(C(=O)O)c(O)c1)c1ccccc1
active: Potency [2] 27.5 µM
inactive: Potency [1] | Potency [4] | Potency [19] | Potency [20] | Potency [5] | Potency [17] | Potency [18] | Potency [8] | outcome [9] | Potency [12] | Potency [14] | Potency [15]
